Source: PubChem BioAssay (Tox21)
Records with an inconclusive call do not appear. Active and inactive are the calls of the source. Calls come from the whole dose curve; as a rule, active = well fitted curve in the direction sought with a large enough effect in the repeat runs; inconclusive = weak or mixed curves; inactive = no such curve, though single readings can be large; an effect the other way counts as inactive or inconclusive.

What was measured:
[1] = A CellTox Green Cytotoxicity Assay to monitor cytotoxicity in HEK293 cells - 40 hour (AID 1224871); note: nearly all actives have a fitted effect of over 45% in size
In short: (§1)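 Fluorescence from a DNA-binding dye excluded by viable cells was measured repeatedly in the same HEK293 wells (600 cells/well) during continuous compound exposure at 37 C. Each assay gives one read point: 0, 8, 16, 24, 32 or 40 h.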

[2] = qHTS RealTime-Glo MT Cell Viability Assay in HEK293 cells - 16 hour (AID 1224872); note: top concentration of the series differs between compounds; nearly all actives have a fitted effect of over 50% in size
In short: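 Viability tracked continuously by luminescence as live cells reduce a prosubstrate for NanoLuc; HEK293 cells preincubated 5 h, compound-treated at 37 C, and read at 0, 8, 16, 24, 32 and 40 h.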

[3] = qHTS RealTime-Glo MT Cell Viability Assay in HepG2 cells - 8 hour (AID 1224873); note: nearly all actives have a fitted effect of over 55% in size
In short: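 HepG2 cells (600/well) mixed with RealTime-Glo MT reagent, settled 5 h at 37 C/5% CO2 before compound addition. Nonlytic NanoLuc luminescence from viable-cell prosubstrate reduction read repeatedly during 40 h treatment at 37 C.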

[4] = qHTS RealTime-Glo MT Cell Viability Assay in HEK293 cells - 40 hour (AID 1224874); conditions: RealTime-Glo luminescence; max response: hits give low values; note: nearly all actives have a fitted effect of over 50% in size
In short: (§2)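 Luminescence, which tracks viable cell number through reduction of the prosubstrate to a NanoLuc substrate, was read over continuous 37 C culture. Cells (600/well) were premixed with reagent and rested 5 h before 23 nL of compound in DMSO was pinned.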

[5] = A CellTox Green Cytotoxicity Assay to monitor cytotoxicity in HEK293 cells - 24 hour (AID 1224875); note: series mostly up to about 77 µM; nearly all actives have a fitted effect of over 45% in size
In short: as §1

[6] = A CellTox Green Cytotoxicity Assay to monitor cytotoxicity in HepG2 cells - 16 hour (AID 1224876); note: nearly all actives have a fitted effect of over 45% in size
In short: (§3)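 Real-time cytotoxicity: fluorescence of a cell-impermeant cyanine dye binding DNA of dead HepG2 cells, measured repeatedly (0–40 h) during compound exposure at 37 C. Cells seeded 600/well with reagent, dosed after 5 h.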

[7] = qHTS RealTime-Glo MT Cell Viability Assay in HepG2 cells - 32 hour (AID 1224877); note: nearly all actives have a fitted effect of over 55% in size
In short: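 Viability was tracked continuously by NanoLuc luminescence from prosubstrate reduced by living HepG2 cells, at successive time points over 40 h of compound exposure. Cells with reagent were preincubated 5 h at 37 °C before compound addition.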

[8] = A CellTox Green Cytotoxicity Assay to monitor cytotoxicity in HepG2 cells - 24 hour (AID 1224878); note: nearly all actives have a fitted effect of over 45% in size
In short: as §3

[9] = A CellTox Green Cytotoxicity Assay to monitor cytotoxicity in HepG2 cells - 40 hour (AID 1224879); note: nearly all actives have a fitted effect of over 40% in size
In short: as §3

[10] = qHTS RealTime-Glo MT Cell Viability Assay in HEK293 cells - 0 hour (AID 1224880)
In short: as §2
% is set by controls: 0 for no effect and ±100 for the full control effect.

CCOC(=O)c1cccnc1
inactive: Potency [1] | Potency [2] | Potency [3] | max response [4] 1.88% | Potency [5] | Potency [6] | Potency [7] | Potency [8] | Potency [9]

Cc1ccccc1S(=O)(=O)O
inactive: Potency [1] | Potency [2] | Potency [3] | max response [4] 3.84% | Potency [5] | Potency [6] | Potency [7] | Potency [8] | Potency [9] | Potency [10]

O=C1OC(=O)C2C3C=CC(C3)C12 (stereo not drawn)
inactive: Potency [1] | Potency [2] | Potency [3] | max response [4] 12.9% | Potency [5] | Potency [6] | Potency [7] | Potency [8] | Potency [9]

Nc1ncn([C@H]2C[C@H](O)[C@@H](CO)O2)c(=O)n1
inactive: Potency [1] | Potency [2] | Potency [3] | max response [4] 2.14% | Potency [5] | Potency [6] | Potency [7] | Potency [8] | Potency [9]

CCOC(=O)C(=O)CCc1ccccc1
inactive: Potency [1] | Potency [2] | Potency [3] | max response [4] 0.79% | Potency [5] | Potency [6] | Potency [7] | Potency [8] | Potency [9] | Potency [10]

CCc1cc(C2=C(C(=O)O)N(c3ccccc3C(F)(F)F)S(=O)(=O)c3ccccc32)cc2c1OCO2
inactive: Potency [1] | Potency [2] | Potency [3] | max response [4] -24.9% | Potency [5] | Potency [6] | Potency [7] | Potency [8] | Potency [9]

CC(=O)c1cccc([N+](=O)[O-])c1
inactive: Potency [1] | Potency [2] | Potency [3] | max response [4] 3.17% | Potency [5] | Potency [6] | Potency [7] | Potency [8] | Potency [9] | Potency [10]

CC(CSC(=O)c1ccccc1)C(=O)N1C[C@@H](Sc2ccccc2)C[C@H]1C(=O)O (stereo partly drawn)
inactive: cytotoxicity increase [1] 1.14% [at 15.8 µM] | activity change, negative = cytotoxicity [2] -4.93% [at 15.8 µM] | viability change, negative = cytotoxic [3] 1.39% [at 15.8 µM] | max response [4] -5.01% | activity change [5] 3.46% [at 15.8 µM, hits give high values] | cytotoxicity increase [6] -2.05% [at 15.8 µM] | activity change, negative = cytotoxic [7] 4.17% [at 15.8 µM] | cytotoxicity [8] -1.93% [at 15.8 µM] | cytotoxicity increase [9] -0.523% [at 15.8 µM]

CC1=CC=C(C(C)C)CC1
inactive: Potency [1] | Potency [2] | Potency [3] | max response [4] 1.32% | Potency [5] | Potency [6] | Potency [7] | Potency [8] | Potency [9]

CCCC(=O)Nc1ccc(O)c(C(C)=O)c1
inactive: Potency [1] | Potency [2] | Potency [3] | max response [4] -1.71% | Potency [5] | Potency [6] | Potency [7] | Potency [8]

C=CCOc1ccccc1OCC(O)CNC(C)C (stereo not drawn)
inactive: Potency [1] | Potency [2] | Potency [3] | max response [4] 4.45% | Potency [5] | Potency [6] | Potency [7] | Potency [8] | Potency [9] | Potency [10]

CCOC(=O)C(F)(F)F
inactive: Potency [1] | Potency [2] | Potency [3] | max response [4] 6.21% | Potency [5] | Potency [6] | Potency [7] | Potency [8] | Potency [9] | Potency [10]

O=C(O)CNCC(=O)O
inactive: cytotoxicity increase [1] 3.68% [at 6.97 µM] | activity change, negative = cytotoxicity [2] -7.32% [at 6.97 µM] | viability change, negative = cytotoxic [3] 0.198% [at 6.97 µM] | max response [4] -8.46% | activity change [5] 3.54% [at 6.97 µM, hits give high values] | cytotoxicity increase [6] -9.02% [at 6.97 µM] | activity change, negative = cytotoxic [7] 0.774% [at 6.97 µM] | cytotoxicity [8] -3.31% [at 6.97 µM]

CCCCC(CC)COC(=O)COc1ccc(Cl)cc1Cl (stereo not drawn)
inactive: Potency [1] | Potency [2] | Potency [3] | max response [4] 11% | Potency [5] | Potency [6] | Potency [7] | Potency [8]

Nc1cccc([N+](=O)[O-])c1
inactive: Potency [1] | Potency [2] | Potency [3] | max response [4] 1.66% | Potency [5] | Potency [6] | Potency [7] | Potency [8] | Potency [9] | Potency [10]

CCCCCC[C@@H](O)C/C=C\CCCCCCCC(=O)OC
inactive: Potency [1] | Potency [2] | Potency [3] | max response [4] 0.122% | Potency [5] | Potency [6] | Potency [7] | Potency [8] | Potency [9] | Potency [10]

CC/C=C\CCOC(=O)CC
inactive: Potency [1] | Potency [2] | Potency [3] | max response [4] 0.388% | Potency [5] | Potency [6] | Potency [7] | Potency [8] | Potency [9] | Potency [10]

O=C(O)C1(C(=O)O)CCC1.[NH2-].[NH2-].[Pt+2]
inactive: Potency [1] | Potency [2] | Potency [3] | max response [4] -1.65% | Potency [5] | Potency [6] | Potency [7] | Potency [8] | Potency [9] | Potency [10]

Nc1ccc(S(=O)(=O)Nc2ccccc2)cc1
inactive: Potency [1] | Potency [2] | Potency [3] | max response [4] 0.381% | Potency [5] | Potency [6] | Potency [7] | Potency [8] | Potency [9] | Potency [10]

O=C1C(O)=C(O)C(=O)C(O)=C1O
inactive: Potency [1] | Potency [2] | Potency [3] | max response [4] -9.06% | Potency [5] | Potency [6] | Potency [7] | Potency [8] | Potency [9] | Potency [10]

CCCn1cnc2c1c(=O)n(CCCCC(C)=O)c(=O)n2C
inactive: Potency [1] | Potency [2] | Potency [3] | max response [4] -0.107% | Potency [5] | Potency [6] | Potency [7] | Potency [8] | Potency [9] | Potency [10]
